# From PubChem BioAssay (NCI)
# About 83,000 compounds went through this panel and 20% of them were active in at least one assay; those are over-represented in the sample as a whole.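 Values shown are percent growth following 48 h exposure of cells in 96-well plates to a single concentration of compound; below 10 was considered active.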 Unmarked numbers belong to inactive results. Calls of active or inactive are those of the source.
# System: SW-620 colon
# Assay: NCI-60 one-dose screen, 48 h (100 = growth as untreated, 0 = no growth, -100 = all killed)
# Details: 10 µM unless noted
row,Compound,growth
1,CCCNc1nc(N(C)O)nc(N(C)O)n1,38.1%
2,CC(C)(C)CC(C)(C)c1ccc(OCCOCC[N+](C)(C)CC(=O)[O-])cc1,101%
3,O=C1c2ccccc2C(=Cc2ccccc2)c2ccccc21,12.6%
4,COC(=O)[C@]12CC[C@@H](C)[C@H](C)[C@@H]1C1=CC[C@@H]3[C@@]4(C)C=C(O)C(=O)C(C)=C4CC[C@@]3(C)[C@]1(C)CC2,27.9%
5,Cn1cnc2c1c(=O)n(CCC(=O)Nc1ccc(F)cc1)c(=O)n2C,107%
6,N#C/C(=C\c1ccc(-c2ccc(F)cc2)o1)c1nc(-c2ccco2)cs1,96.5%
7,Nc1nc(N)c2nc3c(nc2n1)CCCCCCCCCC3,34.3%
8,COc1ccc(-n2c(/C=C/c3ccc(O)c(OC)c3)cc(/C=C/c3ccc(O)c(OC)c3)nc2=O)cc1,29.8%
9,NC(=O)[C@@H]1CC2CCC1C2 (stereo partly drawn),94%
10,COc1cccc(-c2nn(-c3ccccc3)cc2-c2ccnc(NCCNS(=O)(=O)c3ccc(Cl)cc3)c2)c1,48.1%
11,C=C1C(=O)O[C@H]2[C@H]1CC/C(COC(=O)NCc1cc3ccccc3[nH]1)=C\CC[C@@]1(C)O[C@@H]21,-37.8% (active)
12,[B-][N+](CC)(CC)c1ccccc1,109%
13,Cc1nn2c(-c3nc4cc(Cl)c(Cl)cc4[nH]3)c(-c3ccc(F)cc3)nc2s1,39.5%
14,O=C1C=C(C(O)c2ccc(O)cc2)C(=O)c2ccccc21 (stereo not drawn),97.4%
15,CCCC(=O)N1CCCCC1CC (stereo not drawn),93.8%
16,COC(=O)[C@]12CC[C@@H](C)[C@H](C)[C@@H]1C1=CC[C@@H]3[C@@]4(C)C[C@@H](OC(C)=O)[C@H](O)[C@@](C)(CO)[C@@H]4[C@H](O)C[C@@]3(C)[C@]1(C)CC2,-67.8% (active)

row,Compound,growth
1,Cn1cc(-c2nc(-c3c[nH]c4ncccc34)cs2)c2ccccc21,95.8%
2,COc1ccc(O)c(-c2cc(-c3ccc(Cl)cc3)c(C#N)c(=O)[nH]2)c1,74.7%
3,C/C(=N\Nc1cc(C)c2cc(C)ccc2n1)c1ccccn1,-81.3% (active)
4,COC(=O)C(N)CSC(c1ccccc1)(c1ccccc1)c1ccccc1 (stereo not drawn),21.1%
5,CCCCCCCC(=O)SCC/C=C/[C@@H]1CC(=O)NCc2cccc(n2)CN(Cc2ccc3ccccc3c2)CC(=O)N[C@@H](C(C)C)C(=O)O1,76.8%
6,C=C(C)[C@@H]1CC[C@]2(CN)CC[C@]3(C)[C@H](CC[C@@H]4[C@@]5(C)CCC(=O)NC(C)(C)[C@@H]5CC[C@]43C)[C@@H]12,75.9%
7,CC(=O)O[C@@H]1CCN2C(=O)N(C)c3ccccc3[C@@H]2C1,113%
8,Cc1cc(N(CCCNc2ccnc3cc(Cl)ccc23)Cc2ccco2)nc(Cl)n1,66.2%
9,O=S(=O)(NCCNc1cc(-c2cn(-c3ccccc3)nc2-c2cccc(O)c2)ccn1)c1ccc(Cl)cc1,32.8%
10,Cn1c(=O)c2c(nc(N3CCCC3)n2C)n(C)c1=O,106%
11,Cn1cc(-c2csc(-c3cn(CCN)c4ccc(F)cc34)n2)c2cccnc21,52.6%
12,CC1=NN(c2ccc(S(=O)(=O)O)cc2Cl)C(=O)C1,107%
13,CC(CNc1nc(Nc2ccc(Cl)c(Cl)c2)nc(C(Cl)(Cl)Cl)n1)N(C)C (stereo not drawn),-74.8% (active)
14,O=C1NC(=Nc2ccc(S(=O)(=O)Nc3nccs3)cc2)S/C1=C\c1coc2ccccc2c1=O,99.7%
15,O=C(c1ccccc1)C(CN1CCOCC1)c1ccccc1 (stereo not drawn),-45.2% (active)

# System: MCF7 breast
# Assay: as above
# Details: 10 µM unless noted
row,Compound,growth
1,CCCNc1nc(N(C)O)nc(N(C)O)n1,15.6%
2,Brc1ccc(Cn2nnnc2-c2ccn(-c3ccccc3)n2)cc1,77.7%
3,CC(C)(C)CC(C)(C)c1ccc(OCCOCC[N+](C)(C)CC(=O)[O-])cc1,105%
4,CN(C)c1ccc(N)c2ccccc12,-70.1% (active)
5,COC(=O)[C@]12CC[C@@H](C)[C@H](C)[C@@H]1C1=CC[C@@H]3[C@@]4(C)C=C(O)C(=O)C(C)=C4CC[C@@]3(C)[C@]1(C)CC2,17.2%
6,Cn1cnc2c1c(=O)n(CCC(=O)Nc1ccc(F)cc1)c(=O)n2C,101%
7,COC1=C(Br)C(=O)C(OC)=C(Br)C1=O,83%
8,N#C/C(=C\c1ccc(-c2ccc(F)cc2)o1)c1nc(-c2ccco2)cs1,11.7%
9,Nc1nc(N)c2nc3c(nc2n1)CCCCCCCCCC3,46.2%
10,COc1ccc(-n2c(/C=C/c3ccc(O)c(OC)c3)cc(/C=C/c3ccc(O)c(OC)c3)nc2=O)cc1,19.7%
11,NC(=O)[C@@H]1CC2CCC1C2 (stereo partly drawn),103%
12,COc1cccc(-c2nn(-c3ccccc3)cc2-c2ccnc(NCCNS(=O)(=O)c3ccc(Cl)cc3)c2)c1,11%
13,C=C1C(=O)O[C@H]2[C@H]1CC/C(COC(=O)NCc1cc3ccccc3[nH]1)=C\CC[C@@]1(C)O[C@@H]21,0.667% (active)
14,[B-][N+](CC)(CC)c1ccccc1,95.9%
15,Cc1nn2c(-c3nc4cc(Cl)c(Cl)cc4[nH]3)c(-c3ccc(F)cc3)nc2s1,40.1%
16,O=C1C=C(C(O)c2ccc(O)cc2)C(=O)c2ccccc21 (stereo not drawn),94.1%
17,CCCC(=O)N1CCCCC1CC (stereo not drawn),103%
18,Cc1nn(-c2ccc(Cl)cc2)c(=O)n1CCn1cnc2ccccc21,95.5%
19,COC(=O)[C@]12CC[C@@H](C)[C@H](C)[C@@H]1C1=CC[C@@H]3[C@@]4(C)C[C@@H](OC(C)=O)[C@H](O)[C@@](C)(CO)[C@@H]4[C@H](O)C[C@@]3(C)[C@]1(C)CC2,-73.5% (active)

row,Compound,growth
1,O=C(/C=C\c1ccc2c(c1)OCO2)/C=C/c1ccc2c(c1)OCO2,13.2%
2,Cn1cc(-c2nc(-c3c[nH]c4ncccc34)cs2)c2ccccc21,10.5%
3,O=C1C=Cc2ncccc2C1=O,12.5%
4,COCCNC1=C(Cl)C(=O)c2ccccc2C1=O,81.3%
5,COc1ccc(O)c(-c2cc(-c3ccc(Cl)cc3)c(C#N)c(=O)[nH]2)c1,46.6%
6,C/C(=N\Nc1cc(C)c2cc(C)ccc2n1)c1ccccn1,-76.1% (active)
7,COC(=O)C(N)CSC(c1ccccc1)(c1ccccc1)c1ccccc1 (stereo not drawn),13.1%
8,CCCCCCCC(=O)SCC/C=C/[C@@H]1CC(=O)NCc2cccc(n2)CN(Cc2ccc3ccccc3c2)CC(=O)N[C@@H](C(C)C)C(=O)O1,26.5%
9,C=C(C)[C@@H]1CC[C@]2(CN)CC[C@]3(C)[C@H](CC[C@@H]4[C@@]5(C)CCC(=O)NC(C)(C)[C@@H]5CC[C@]43C)[C@@H]12,41.5%
10,CC(=O)O[C@@H]1CCN2C(=O)N(C)c3ccccc3[C@@H]2C1,94.6%
11,Cc1cc(N(CCCNc2ccnc3cc(Cl)ccc23)Cc2ccco2)nc(Cl)n1,42.4%
12,O=S(=O)(NCCNc1cc(-c2cn(-c3ccccc3)nc2-c2cccc(O)c2)ccn1)c1ccc(Cl)cc1,14.9%
13,Cn1c(=O)c2c(nc(N3CCCC3)n2C)n(C)c1=O,99.1%
14,Cn1cc(-c2csc(-c3cn(CCN)c4ccc(F)cc34)n2)c2cccnc21,36.2%
15,CC1=NN(c2ccc(S(=O)(=O)O)cc2Cl)C(=O)C1,94.4%
16,CC(CNc1nc(Nc2ccc(Cl)c(Cl)c2)nc(C(Cl)(Cl)Cl)n1)N(C)C (stereo not drawn),-64.8% (active)
17,O=C1NC(=Nc2ccc(S(=O)(=O)Nc3nccs3)cc2)S/C1=C\c1coc2ccccc2c1=O,88%
18,O=C(c1ccccc1)C(CN1CCOCC1)c1ccccc1 (stereo not drawn),1.11% (active)
